The results in this text go back to PubChem BioAssay (NCI).

Each structure is given as a SMILES string. This is part of a sample that, as a whole, favours compounds with a hit. Of some 79,000 tested, about 15% had one in any assay. Active and inactive are the calls of the source. No stated cut-off is given here; in the data, active means growth inhibition above about 70%; inactive means the rest.

The first experiment can be described thus: NCI Yeast Anticancer Drug Screen. Data for the rad50 strain (AID 155).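 Further: 0% = growth of vehicle-only cultures of the same strain.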 The note with it: S. cerevisiae rad50 strain growth inhibition; at 5.0 µM (retest, dose inferred, filed as 0.5); stronger effect = higher value. The procedure, abridged: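 Yeast carrying a defined DNA repair defect were exposed to test compounds, and growth was compared with vehicle-treated controls to give percent inhibition.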
Regarding `Cc1ccccc1N1C(=O)C(=O)c2cccc(C)c21`, the growth inhibition is 2% (inactive).
On the same count and under the same terms, to `Nc1n[nH]c(=O)c2cccnc12` belongs -1% (inactive); to `CCCCNCCCNCCCNC(=O)c1csc(-c2csc(CCNC(=O)C(NC(=O)C(C)C(O)C(C)NC(=O)C(NC(=O)c3nc(C(CC(N)=O)NCC(N)C(N)=O)nc(N)c3C)C(OC3OC(CO)C(O)C(O)C3OC3OC(CO)C(O)C(OC(N)=O)C3O)c3cnc[nH]3)C(C)O)n2)n1` (stereo not given), 97% (active); to `c1ccc(-c2ccc(-c3cnc(-c4ccc(-c5ccccc5)cc4)o3)cc2)cc1`, 4% (inactive).
On the same count and under the same terms, with `CN(C)C=Nc1ccc2nonc2c1` the figure was 15% (inactive); with `COC(=O)C(CCC(=O)Cc1ccccc1)N1C(=O)c2ccccc2C1=O` (stereo not given), 6% (inactive).
Still for that read-out and setting: with `O=S(=O)(Nc1ccccc1)c1ccccc1CC(O)(c1ccccc1)c1ccccc1` the figure was 46% (inactive); with `O=C1OC(=O)C2C=CC=CC12` (stereo not given), 2% (inactive); with `CCOC(=O)N/N=C/c1ccc([N+](=O)[O-])o1`, 11% (inactive).
In the case of `CN=C(N)N/N=C(\C)c1ccc2c(ccc3ccccc32)c1`, the growth inhibition is 11% (inactive).
Consider `O=C(C(/C=N/C(=S)NCc1ccccc1)=C(/O)c1ccccc1)c1ccccc1`, for which the growth inhibition was 6% (inactive).
As to `Cc1nc(Nc2ccc(Cl)cc2)sc1C(=O)Nc1cccc2c(=O)[nH][nH]c(=O)c12`, the growth inhibition is 13% (inactive).
Same read-out and setting: with `Cc1c2ccccc2c(C)c2c1cc(F)c1ccccc12` the figure was 32% (inactive); with `CC1=C(C(=O)Nc2ccccc2)C(c2cc(Cl)cc(Cl)c2)C(C(=O)Nc2ccccc2)=C(C)N1`, 2% (inactive); with `O=[N+]([O-])/C(Br)=C\c1ccc([N+](=O)[O-])cc1`, 19% (inactive).
Same read-out and setting: to `CC1=CC(C)(C)Nc2cc(N)ccc21` belongs -166% (inactive); to `Fc1ccc2nncc(SCc3ccccc3)c2c1`, 1% (inactive); to `CN(C)c1ccc(-c2c(C#N)c(-c3ccccc3)n(NS(=O)(=O)c3ccccc3)c(=O)c2C#N)cc1`, 19% (inactive).
Take `Cc1cc(N2C(=O)CCSC2=S)ccc1Cl`: the growth inhibition is 88% (active).
On to `C=C(c1ccccc1)[P+](c1ccccc1)(c1ccccc1)c1ccccc1`, for which the growth inhibition is 97% (active).
Still for that read-out and setting: with `Cc1cc(Br)c2ccccc2c1N` the figure was 1% (inactive).
Same read-out and setting: to `CC1C[N+](C)(C)C(C)C(=O)C1(c1ccccc1)c1ccccc1` (stereo not given) belongs -9% (inactive); to `CC(=O)N(C1=CC(=O)c2ccccc2C1=O)c1ccc(C)cc1`, 16% (inactive); to `CC(c1ccccc1)n1c2ccccc2c2c(N)ncnc21` (stereo not given), 6% (inactive).
Still for that read-out and setting: with `CC(=O)O/N=C1/CCC2C3CC=C4CC(OC(C)=O)CCC4(C)C3CCC12C` (stereo not given) the figure was 0% (inactive).
With `c1cc(CCSSCCc2ccncc2)ccn1`, the growth inhibition was 7% (inactive).
Turning to `CC1=C(C(=O)Nc2cc(C)ccc2C)C(c2cccc([N+](=O)[O-])c2)C(C(=O)Nc2cc(C)ccc2C)=C(C)N1`, the growth inhibition was 8% (inactive).
On to `ClC1=CC(Cl)=C2N=C(C(Cl)(Cl)Cl)N=C3N=C(C(Cl)(Cl)Cl)N=C1N32`, for which the growth inhibition is 29% (inactive).
Consider `C[n+]1c(-c2ccc(/C=N/Nc3n[nH]c(=S)n3/N=C/c3ccc(-c4cn5ccsc5[n+]4C)cc3)cc2)cn2ccsc21`, for which the growth inhibition is -14% (inactive).
`CC1(C)OC(=O)C(=NNc2ccccc2[N+](=O)[O-])C(=O)O1`: the growth inhibition was 5% (inactive).
For `CC(CCCOC(c1ccccc1)(c1ccccc1)c1ccccc1)OC(=O)Nc1ccccc1` (stereo not given), the growth inhibition was 85% (active).
Take `CCN(CC)c1ccc2nc3ccc(N(CC)CC)cc3[n+](-c3ccccc3)c2c1`: the growth inhibition is 97% (active).
Turning to `CC1OC(C)C(O)C2=C1C(=O)c1ccccc1C2=O` (stereo not given), the growth inhibition was -4% (inactive).
Same read-out and setting: to `CCCCCCCCCCCCS(=O)(=O)CC(Br)C(=O)c1ccco1` (stereo not given) belongs 57% (inactive); to `NC(=O)NOCC1NC(=O)NC1=O` (stereo not given), -24% (inactive).
Same read-out and setting: with `O=C(O)C1C(=O)OC2CCCCC21` (stereo not given) the figure was 0% (inactive).
Regarding `C=CCNC(=S)N/N=C(\CCC)c1ccccn1`, the growth inhibition is 98% (active).
Same read-out and setting: with `Nc1ccc2c(c1)S(=O)(=O)c1cc(N)ccc1-2` the figure was 22% (inactive); with `CN1C(=O)c2cccc3cc([N+](=O)[O-])cc(c23)C1=O`, 6% (inactive).
Still for that read-out and setting: to `C/C(=N\NC(=S)NC12CC3CC(CC(C3)C1)C2)c1ccccn1` belongs 5% (inactive).

The same experiment, now with this note: S. cerevisiae rad50 strain growth inhibition; at 50.0 µM (retest, dose inferred, filed as 5.0); stronger effect = higher value.
Take `Cc1ccccc1N1C(=O)C(=O)c2cccc(C)c21`: the growth inhibition was 98% (active).
Still for that read-out and setting: with `Nc1n[nH]c(=O)c2cccnc12` the figure was -13% (inactive); with `CCCCNCCCNCCCNC(=O)c1csc(-c2csc(CCNC(=O)C(NC(=O)C(C)C(O)C(C)NC(=O)C(NC(=O)c3nc(C(CC(N)=O)NCC(N)C(N)=O)nc(N)c3C)C(OC3OC(CO)C(O)C(O)C3OC3OC(CO)C(O)C(OC(N)=O)C3O)c3cnc[nH]3)C(C)O)n2)n1` (stereo not given), 99% (active).
In the case of `c1ccc(-c2ccc(-c3cnc(-c4ccc(-c5ccccc5)cc4)o3)cc2)cc1`, the growth inhibition was 30% (inactive).
Regarding `CN(C)C=Nc1ccc2nonc2c1`, the growth inhibition was 24% (inactive).
In the case of `COC(=O)C(CCC(=O)Cc1ccccc1)N1C(=O)c2ccccc2C1=O` (stereo not given), the growth inhibition is 67% (inactive).
Same read-out and setting: with `O=S(=O)(Nc1ccccc1)c1ccccc1CC(O)(c1ccccc1)c1ccccc1` the figure was 90% (active); with `O=C1OC(=O)C2C=CC=CC12` (stereo not given), -5% (inactive).
Still for that read-out and setting: with `CCOC(=O)N/N=C/c1ccc([N+](=O)[O-])o1` the figure was 61% (inactive).
As for `CN=C(N)N/N=C(\C)c1ccc2c(ccc3ccccc32)c1`, the growth inhibition was 98% (active).
As to `O=C(C(/C=N/C(=S)NCc1ccccc1)=C(/O)c1ccccc1)c1ccccc1`, the growth inhibition was 86% (active).
On to `Cc1nc(Nc2ccc(Cl)cc2)sc1C(=O)Nc1cccc2c(=O)[nH][nH]c(=O)c12`, for which the growth inhibition was 13% (inactive).
Same read-out and setting: to `Cc1c2ccccc2c(C)c2c1cc(F)c1ccccc12` belongs 88% (active); to `CC1=C(C(=O)Nc2ccccc2)C(c2cc(Cl)cc(Cl)c2)C(C(=O)Nc2ccccc2)=C(C)N1`, 2% (inactive).
As to `O=[N+]([O-])/C(Br)=C\c1ccc([N+](=O)[O-])cc1`, the growth inhibition was 99% (active).
As for `CC1=CC(C)(C)Nc2cc(N)ccc21`, the growth inhibition was -193% (inactive).
Turning to `Fc1ccc2nncc(SCc3ccccc3)c2c1`, the growth inhibition is 97% (active).
`CN(C)c1ccc(-c2c(C#N)c(-c3ccccc3)n(NS(=O)(=O)c3ccccc3)c(=O)c2C#N)cc1`: the growth inhibition was 36% (inactive).
As for `Cc1cc(N2C(=O)CCSC2=S)ccc1Cl`, the growth inhibition was 28% (inactive).
On to `C=C(c1ccccc1)[P+](c1ccccc1)(c1ccccc1)c1ccccc1`, for which the growth inhibition was 99% (active).
Same read-out and setting: to `Cc1cc(Br)c2ccccc2c1N` belongs 69% (inactive); to `CC1C[N+](C)(C)C(C)C(=O)C1(c1ccccc1)c1ccccc1` (stereo not given), 2% (inactive); to `CC(=O)N(C1=CC(=O)c2ccccc2C1=O)c1ccc(C)cc1`, 99% (active).
Same read-out and setting: to `CC(c1ccccc1)n1c2ccccc2c2c(N)ncnc21` (stereo not given) belongs 100% (active); to `CC(=O)O/N=C1/CCC2C3CC=C4CC(OC(C)=O)CCC4(C)C3CCC12C` (stereo not given), 69% (inactive); to `c1cc(CCSSCCc2ccncc2)ccn1`, 89% (active).
For `CC1=C(C(=O)Nc2cc(C)ccc2C)C(c2cccc([N+](=O)[O-])c2)C(C(=O)Nc2cc(C)ccc2C)=C(C)N1`, the growth inhibition is 49% (inactive).
Same read-out and setting: to `ClC1=CC(Cl)=C2N=C(C(Cl)(Cl)Cl)N=C3N=C(C(Cl)(Cl)Cl)N=C1N32` belongs 80% (active); to `C[n+]1c(-c2ccc(/C=N/Nc3n[nH]c(=S)n3/N=C/c3ccc(-c4cn5ccsc5[n+]4C)cc3)cc2)cn2ccsc21`, 97% (active).
Take `CC1(C)OC(=O)C(=NNc2ccccc2[N+](=O)[O-])C(=O)O1`: the growth inhibition was 4% (inactive).
`CC(CCCOC(c1ccccc1)(c1ccccc1)c1ccccc1)OC(=O)Nc1ccccc1` (stereo not given): the growth inhibition was 85% (active).
Regarding `CCN(CC)c1ccc2nc3ccc(N(CC)CC)cc3[n+](-c3ccccc3)c2c1`, the growth inhibition was 98% (active).
Regarding `CC1OC(C)C(O)C2=C1C(=O)c1ccccc1C2=O` (stereo not given), the growth inhibition was 95% (active).
Still for that read-out and setting: with `CCCCCCCCCCCCS(=O)(=O)CC(Br)C(=O)c1ccco1` (stereo not given) the figure was 96% (active).
Consider `NC(=O)NOCC1NC(=O)NC1=O` (stereo not given), for which the growth inhibition is -4% (inactive).
`O=C(O)C1C(=O)OC2CCCCC21` (stereo not given): the growth inhibition is -4% (inactive).
Same read-out and setting: to `C=CCNC(=S)N/N=C(\CCC)c1ccccn1` belongs 95% (active); to `Nc1ccc2c(c1)S(=O)(=O)c1cc(N)ccc1-2`, 27% (inactive).
The same measure, in the same setting: with `CN1C(=O)c2cccc3cc([N+](=O)[O-])cc(c23)C1=O` the figure was 80% (active); with `C/C(=N\NC(=S)NC12CC3CC(CC(C3)C1)C2)c1ccccn1`, 95% (active).
